Screening data from PubChem BioAssay.
A selection: hits, their analogues and other compounds. The true share with any hit is near 1.3%.
TRPML1 agonist = activates the human TRPML1 channel; Q9GZU1; TRPML1-expressing cells, Ca2+ dye fluorescence, FDSS; activation, % (concentration not given with the values); hit rate 0.12% among 410,000; in the data active means activation above about 50%; inconclusive means mostly about 30% to 49%; further: 0% is about no effect
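In this qHTS format, compounds were pin-transferred onto Ca8-dye-loaded TRPML1-DL cells induced with Tet overnight, and intracellular Ca2+ fluorescence was recorded kinetically for 110 s after a 10 s baseline. A subsequent 4uM final 54-4 (EC80) addition followed by a second 110 s read served as the antagonist phase.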
TRPV1 ag = agonists of human vanilloid receptor 1 (TRPV1) | activation, % at 8.33 µM | hit rate 0.19% among 320,000 | Q8NER1 | TRPV1-expressing cells, Fluo-8 calcium influx, agonist mode; in the data active means activation above about 80%; inconclusive means between about 30% and that limit; further: 0% is about no effect
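TRPV1-expressing cells were cultured overnight at 35.5C and loaded with Fluo-8 calcium dye for 40 to 90 min at room temperature. After a 10 s baseline, compound was added and calcium influx was read kinetically for 3 min (ex 480/em 520 nm).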
hERG WT inh = inhibitors of human wildtype KCNH2 potassium channel. Q12809. U2OS, BacMam KCNH2, thallium flux FluxOr; active compounds read low. activity change, % at 1.84 µM. hit rate 0.37% among 340,000;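 active means maximum activity change below -70%; inconclusive means maximum activity change between -70% and -50%; inactive means maximum activity change above -50%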; further: on the % scale 0 is the no-effect control and ±100 the full control effect
Target sequence (Q12809 whole entry, looked up): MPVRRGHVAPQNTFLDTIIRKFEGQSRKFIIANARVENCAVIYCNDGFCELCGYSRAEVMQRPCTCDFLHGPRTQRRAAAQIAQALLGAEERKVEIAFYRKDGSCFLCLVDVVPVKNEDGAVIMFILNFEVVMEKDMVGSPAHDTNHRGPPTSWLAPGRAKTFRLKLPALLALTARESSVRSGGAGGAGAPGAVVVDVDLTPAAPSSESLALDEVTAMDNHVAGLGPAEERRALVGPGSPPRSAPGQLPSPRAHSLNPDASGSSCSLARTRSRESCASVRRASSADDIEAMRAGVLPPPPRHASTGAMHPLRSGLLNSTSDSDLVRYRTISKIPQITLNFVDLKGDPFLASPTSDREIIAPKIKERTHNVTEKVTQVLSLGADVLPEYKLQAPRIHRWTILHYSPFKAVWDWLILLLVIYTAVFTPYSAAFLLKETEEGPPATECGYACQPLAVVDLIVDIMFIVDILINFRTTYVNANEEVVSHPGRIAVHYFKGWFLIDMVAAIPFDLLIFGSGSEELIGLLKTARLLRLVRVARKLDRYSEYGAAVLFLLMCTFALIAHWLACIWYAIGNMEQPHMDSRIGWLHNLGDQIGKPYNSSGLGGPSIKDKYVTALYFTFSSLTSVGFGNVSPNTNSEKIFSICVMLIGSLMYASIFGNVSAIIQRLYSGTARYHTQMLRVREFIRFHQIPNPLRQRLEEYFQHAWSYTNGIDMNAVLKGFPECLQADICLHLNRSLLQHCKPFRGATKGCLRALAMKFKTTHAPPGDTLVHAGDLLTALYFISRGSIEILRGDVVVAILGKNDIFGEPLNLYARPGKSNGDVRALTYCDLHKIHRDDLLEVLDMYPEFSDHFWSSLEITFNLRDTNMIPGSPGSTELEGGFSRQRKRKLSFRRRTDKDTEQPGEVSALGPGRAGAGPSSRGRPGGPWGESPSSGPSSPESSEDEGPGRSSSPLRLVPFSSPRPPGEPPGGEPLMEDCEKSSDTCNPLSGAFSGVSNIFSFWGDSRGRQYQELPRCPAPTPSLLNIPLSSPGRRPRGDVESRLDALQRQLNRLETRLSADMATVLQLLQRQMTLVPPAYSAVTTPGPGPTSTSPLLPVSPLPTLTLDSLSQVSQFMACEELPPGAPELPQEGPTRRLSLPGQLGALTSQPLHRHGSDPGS
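U2OS cells transduced with wild-type KCNH2 virus are loaded with FluxOr dye for 45 min, and thallium flux is measured in kinetic reads before and after stimulation buffer. Rate constants are normalized to DMSO controls.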
TRPV1 PAM = enhances activation of the human vanilloid receptor TRPV1; Q8NER1; TRPV1-expressing cells, Fluo-8 calcium influx, capsaicin EC20 potentiation; potentiation, % at 8.33 µM; hit rate 0.02% among 320,000; in the data active means potentiation above about 80%; inconclusive means between about 30% and that limit; further: 0% is about no effect
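TRPV1-expressing cells were cultured overnight at 35.5C and loaded with Fluo-8 calcium dye for 40 to 90 min at room temperature. After a 10 s baseline, compound was added and calcium influx was read kinetically for 3 min (ex 480/em 520 nm).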
TRPML1 blocker = inhibitors of human TRPML1 channel. TRPML1-inducible cells, Ca2+ dye fluorescence, FDSS; active compounds read low; inhibition of EC80 agonist-evoked calcium signal. activity change, negative = inhibition, % (concentration not given with the values). hit rate 0.02% among 390,000; in the data active means activity change below about -50%; inconclusive means between about -30% and that limit;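 further: stimulus is agonist 54-4 at its EC80 concentration; on the % scale 0 is the no-effect control and ±100 the full control effect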
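Calcium fluorescence in TRPML1-DL cells induced overnight with Tet: a 110 s read after compound pin addition, then a 110 s antagonist read after challenge with 54-4 at 4 uM final (EC80).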
KCNH2 3.1 inh = blocks the human KCNH2 3.1 channel isoform | hit rate 0.95% among 340,000 | U2OS KCNH2 3.1, thallium flux FluxOr; active compounds read low | activity change, % (tested at about 1.8 µM);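 active means maximum activity change below -70%; inconclusive means maximum activity change from -70% to -50%; inactive means maximum activity change above -50%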;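 further: thallium influx rate constant from kinetic fluorescence after stimulation buffer; on the % scale 0 is the no-effect control and ±100 the full control effect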
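Normalized rate constant (relative to positive and negative DMSO controls) derived from a 2 min kinetic fluorescence read after stimulation; U2OS cells expressing the 3.1 isoform via virus at 1.77 x 10^8 /mL.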
Numbers without * were called inactive.

What do the screens show for `CCOc1ccccc1NC(=O)CN1CCCCCC1`?
TRPML1 agonist: -1; TRPV1 ag: 28; hERG WT inh: 7; TRPV1 PAM: -14; TRPML1 blocker: 26; KCNH2 3.1 inh: 16

How did Cc1ccc(Cl)cc1NC(=O)Nc1nnc(N2CCCC(C)C2)s1 (configuration not stated) do in these assays?
TRPML1 agonist: -1; TRPML1 blocker: 5

Results for O=C(NCC(c1ccco1)N1CCCCC1)c1ccc([N+](=O)[O-])s1 (configuration not stated) ?
TRPML1 agonist: 0; hERG WT inh: 40; TRPML1 blocker: 2; KCNH2 3.1 inh: -9

Results for NS(=O)(=O)c1cccc(NC(=O)COC(=O)CCC(=O)c2cccs2)c1 ?
TRPML1 agonist: 1; hERG WT inh: -3; TRPML1 blocker: -7; KCNH2 3.1 inh: -71*

What do the screens show for `CCCCC(C)Sc1nc2c([nH]1)c(=S)n(C)c(=O)n2C` (configuration not stated)?
TRPML1 agonist: 4; hERG WT inh: -144*; TRPML1 blocker: 17; KCNH2 3.1 inh: inconclusive

How did CCOC(=O)C1CCN(c2ncnc3c2c(-c2ccccc2)cn3-c2ccc(Cl)cc2)CC1 do in these assays?
TRPML1 agonist: inconclusive; TRPML1 blocker: -27

What do the screens show for `CCCCSCCCNC(=O)Nc1cccc(OC)c1`?
TRPML1 agonist: 1; TRPV1 ag: 83*; hERG WT inh: 1; TRPV1 PAM: -8; TRPML1 blocker: -3; KCNH2 3.1 inh: 9

How did O=C(NC1CCCCC1)c1cccc2c1C(=O)c1ccc(-c3ccc(OC(F)(F)F)cc3)cc1S2(=O)=O do in these assays?
TRPML1 agonist: -1; hERG WT inh: -9; TRPML1 blocker: 2; KCNH2 3.1 inh: -129*

What do the screens show for `CC(C)Cn1cnc2c1c(=O)n(CC(=O)Nc1ccc3c(c1)OCO3)c(=O)n2Cc1ccccc1`?
TRPML1 agonist: 1; TRPV1 ag: 5; hERG WT inh: -86*; TRPV1 PAM: 4; TRPML1 blocker: 18; KCNH2 3.1 inh: 3

What do the screens show for `COc1cccc(N2CCN(C(=O)C3Cc4ccccc4N3C(C)=O)CC2)c1` (configuration not stated)?
TRPML1 agonist: 1; TRPML1 blocker: 13

Results for COc1ccc(CCNC(=O)Cn2nnc(-c3cccc(C(F)(F)F)c3)n2)cc1OC ?
TRPML1 agonist: 2; TRPML1 blocker: 5

Results for COc1ccc(-c2oc(NC(=O)c3ccc(C)cc3)c(C#N)c2-c2ccc(OC)cc2)cc1 ?
TRPML1 agonist: -1; TRPV1 ag: inconclusive; hERG WT inh: 1; TRPV1 PAM: 18; TRPML1 blocker: 5; KCNH2 3.1 inh: -7

How did CSc1cccc(CN2CCCC(CNC(=O)c3ccc(F)cc3)C2)c1 (configuration not stated) do in these assays?
TRPML1 agonist: 1; TRPV1 ag: 16; hERG WT inh: 19; TRPV1 PAM: -11; TRPML1 blocker: -11; KCNH2 3.1 inh: -21

What do the screens show for `Cc1ccc2oc(C(=O)NCC3CCOCC3)c(C)c2c1`?
TRPML1 agonist: 0; TRPV1 ag: 84*; hERG WT inh: -6; TRPV1 PAM: -12; TRPML1 blocker: -19; KCNH2 3.1 inh: 19

How did O=C(COC(=O)c1cncc(Br)c1)Nc1nnc(-c2ccccc2)o1 do in these assays?
TRPML1 agonist: -1; hERG WT inh: -72*; TRPML1 blocker: 14; KCNH2 3.1 inh: 17

How did CC1CCN(C(=O)CCCC(=O)O)CC1 do in these assays?
TRPML1 agonist: 1; TRPV1 ag: -4; hERG WT inh: 1; TRPV1 PAM: -3; TRPML1 blocker: -6; KCNH2 3.1 inh: -2

How did CC(=O)c1cccc(NC(=O)c2ccc3c(c2)CCCC3)c1 do in these assays?
TRPML1 agonist: 0; TRPV1 ag: 87*; hERG WT inh: 42; TRPV1 PAM: -1; TRPML1 blocker: -12; KCNH2 3.1 inh: -9
